In the library only some 1.5% were active in any assay of this set; here they are far more common.
ALOX12 inh = Primary qHTS assay for inhibitors of human arachidonate 12S-lipoxygenase (ALOX12): Round 2; Polyunsaturated fatty acid lipoxygenase ALOX12 (Homo sapiens), P18054; purified 12hLO, xylenol orange hydroperoxide absorbance; Potency, µM (titrated, usually from 108 µM), for inactives: at the highest dose activity change, negative = inhibition, actives largely listed as inhibitors; 580,000 tested, 1.1% active; AID 1671190, 2021; note: potency is the fitted concentration of half-maximal effect; % is set by controls: 0 for no effect and ±100 for the full control effect
Target sequence (P18054 whole entry, looked up): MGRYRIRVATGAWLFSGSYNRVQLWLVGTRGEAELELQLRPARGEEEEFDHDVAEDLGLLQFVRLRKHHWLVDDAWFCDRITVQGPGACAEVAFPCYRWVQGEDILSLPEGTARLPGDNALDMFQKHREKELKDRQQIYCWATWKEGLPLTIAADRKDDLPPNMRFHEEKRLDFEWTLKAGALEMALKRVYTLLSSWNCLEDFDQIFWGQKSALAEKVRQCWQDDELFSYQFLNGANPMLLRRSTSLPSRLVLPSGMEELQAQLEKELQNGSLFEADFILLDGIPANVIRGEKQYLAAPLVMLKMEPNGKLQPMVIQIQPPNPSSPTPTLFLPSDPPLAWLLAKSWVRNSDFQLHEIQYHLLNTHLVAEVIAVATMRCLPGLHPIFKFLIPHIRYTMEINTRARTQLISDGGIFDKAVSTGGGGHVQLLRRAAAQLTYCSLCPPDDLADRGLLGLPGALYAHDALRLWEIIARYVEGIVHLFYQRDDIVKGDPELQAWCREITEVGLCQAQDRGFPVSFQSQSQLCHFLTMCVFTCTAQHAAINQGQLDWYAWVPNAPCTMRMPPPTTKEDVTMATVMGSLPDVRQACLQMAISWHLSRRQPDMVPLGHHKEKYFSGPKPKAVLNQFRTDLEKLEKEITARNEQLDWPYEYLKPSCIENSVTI
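Purified human 12hLO at 150 nM in 25 mM Hepes, 0.01% Triton X-100, pH 7.0, preincubated 15 min at room temperature with compound. Reaction started with 40 uM arachidonic acid, 30 min at room temperature. Hydroperoxide measured by Fe-xylenol orange, 573/405 nm absorbance ratio.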
IL-2 act = qHTS of IL-2 Activators | 360,000 tested, 0.065% active | activation, % (series mostly up to about 46 µM) | IL-2 activation reporter assay, cell-based qHTS; stimulated with anti-CD3/CD4/CD28 beads; in transgenic mouse T cells; in the data active = activation above about 50%; inconclusive = mostly about 30% to 49%; note: 0% is about no effect
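Readout: EGFP and DsRed signals by fluorescent plate cytometry. Unstimulated transgenic mouse T cells received compound 60 min before antibody-bead stimulation, then incubated 18 h at 37 degrees C.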
a7 integrin act = qHTS for Activators of Integrin-Mediated Alleviation for Muscular Dystrophy; alpha7betagal myoblasts, beta-gal FDG fluorescence, 48 h; Potency, µM (top dose mostly 38.3 µM), for the others: at the top dose activation, hits mostly activators; 350,000 tested, 0.064% active; AID 624291, 2012;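 note: potency is the fitted concentration of half-maximal effect; 100% = response of the positive control SU9516; nearly all actives have a fitted effect of over 60% in size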
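alpha7betagal+/- myoblasts (passage 13, 250/well) treated 48 h at 37C with compounds at 1:260 dilution of DMSO stock. Lysed, then beta-galactosidase activity read as FDG fluorescence (ex 480/em 540) after 30 min, with pre-read for autofluorescence.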
uPA generation = qHTS for Inhibitors of Cell Surface uPA Generation. cell surface uPA generation assay, qHTS. Potency, µM (doses to about 38.3 µM), without a hit: top-dose activity change, negative = inhibition, most hits filed as inhibitors. 330,000 tested, 0.31% active; active = well fitted inhibition curve with a large enough effect; inconclusive = small, poorly fitted or top-dose-only effect; inactive = no such curve, though single readings can be large or run the other way; tested in mouse RAW 264.7 cells; note: potency is the fitted concentration of half-maximal effect; % is set by controls: 0 for no effect and ±100 for the full control effect; nearly all actives have a fitted effect of over 55% in size
Nrf2 ARE act = qHTS of Nrf2 Activators; Potency, µM (highest dose often 46.1 µM), inactives show at the top dose activation, actives largely listed as activators; AREc32 ARE-luciferase reporter (MCF7-derived line), luminescence, 24 h; 410,000 tested, 0.31% active; note: potency is the fitted concentration of half-maximal effect; % of control where 0% means no effect; nearly all actives have a fitted effect of over 65% in size
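Cells of the AREc32 ARE-luciferase line are plated in OPTI-MEM containing 5% FBS and left overnight at 37 deg C. Compounds are pinned in, incubation continues 24 hr, and firefly luciferase signal is then measured.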
Numbers without * were called inactive; ! = not active in a repeat; [ ] = dose if it differs, or a comment. Unless noted, calls come from the whole dose curve; as a rule, active = well fitted curve in the direction sought with a large enough effect; inconclusive = small, poorly fitted or top-dose-only effect, or another doubt; inactive = no such curve, though single readings can be large; an effect the other way counts as inactive or inconclusive.

What do the screens show for `S=C(Nc1ccc(Oc2ccccc2)cc1)NC1CCCC1`?
ALOX12 inh: inconclusive; IL-2 act: 2; a7 integrin act: 1%; uPA generation: 1%; Nrf2 ARE act: 2%

What do the screens show for `NS(=O)(=O)c1ccccc1`?
ALOX12 inh: 30%; IL-2 act: -2; a7 integrin act: -14%; uPA generation: 1%; Nrf2 ARE act: 0%

Results for CCn1c2ccccc2c2cc(CN3CCN(Cc4ccccc4F)CC3)ccc21 ?
ALOX12 inh: 28µM*; Nrf2 ARE act: 4%

How did O=C(NCc1ccc(CN2CCCC2)cc1)C1CCCCC1 do in these assays?
ALOX12 inh: -1%

How did COc1ccc(CCC(=O)N2CCC3(CC2)C(=O)N(C)c2ccccc23)cc1 do in these assays?
ALOX12 inh: 15%

What do the screens show for `O=C(O)c1cc2ccc(Br)cc2[nH]1`?
ALOX12 inh: 18µM*

Results for CC(N)(C(=O)O)c1ccc(P(=O)(O)O)cc1 (configuration not stated) ?
ALOX12 inh: 7%

What do the screens show for `S=c1[nH]nc(-c2cc(-c3ccco3)[nH]n2)n1-c1ccccc1`?
ALOX12 inh: 22µM*; IL-2 act: 1; a7 integrin act: 20%; uPA generation: 0%; Nrf2 ARE act: inconclusive

Results for Oc1ccc(-c2nc3ccc4ccccc4c3c3c2CCC3)cc1O ?
ALOX12 inh: 2µM*; IL-2 act: -1; a7 integrin act: -68%; uPA generation: -4%; Nrf2 ARE act: 9%

How did Cc1ccc2nc(C3CCCN(CC(C)C)C3)[nH]c(=O)c2c1 (configuration not stated) do in these assays?
ALOX12 inh: 14%[176 µM]

How did COc1ccc(-c2n[nH]c(=S)n2C2CCCCC2)cc1 do in these assays?
ALOX12 inh: 45µM*; IL-2 act: 0; a7 integrin act: -17%; uPA generation: -6%; Nrf2 ARE act: 0%

How did O=C(CSc1ncccc1-c1nc2ccccc2[nH]1)NCc1ccco1 do in these assays?
ALOX12 inh: 14µM*; IL-2 act: -2; a7 integrin act: -25%[7.66 µM]; Nrf2 ARE act: inconclusive

How did COc1cc(OC)cc(C(=O)NCC(=O)N2CC=C(c3ccccc3)CC2)c1 do in these assays?
ALOX12 inh: -22%; IL-2 act: -4; a7 integrin act: -7%; uPA generation: 4.5µM*; Nrf2 ARE act: 0%

Results for N#Cc1ccc(-c2ccco2)nc1SCc1ccccc1 ?
ALOX12 inh: 3%; IL-2 act: 0; a7 integrin act: -7%; uPA generation: -3%; Nrf2 ARE act: inconclusive

How did CC1(C)Cc2c(C#N)c(N3CCN(C(=O)c4ccccc4Cl)CC3)nc(-c3ccco3)c2CS1 do in these assays?
ALOX12 inh: 8%; IL-2 act: 1; a7 integrin act: 8%; uPA generation: 8%; Nrf2 ARE act: 3%

What do the screens show for `Cc1cccc(C(=O)NNC(=S)NC(=O)/C=C/c2cccs2)c1`?
ALOX12 inh: 35µM*

What do the screens show for `Cc1ccc(-c2cc(C(=O)N3CCN(C(=O)C4CC4)CC3)c3ccccc3n2)o1`?
ALOX12 inh: 22µM*

Results for FC(F)(F)c1cc(C2CC2)[nH]n1 ?
ALOX12 inh: -23%

What do the screens show for `COc1ccc(-n2cc(-c3ccccc3)[nH]c2=S)cc1`?
ALOX12 inh: inconclusive; IL-2 act: -5; a7 integrin act: 14%; uPA generation: -3%; Nrf2 ARE act: 4%

What do the screens show for `CC(=O)Nc1ccc(S(=O)(=O)Nc2nc3ccccc3nc2Nc2cccc(Cl)c2)cc1`?
ALOX12 inh: 16µM*

How did CC1CCCCC1NC(=S)Nc1ccc(SC(F)F)cc1 (configuration not stated) do in these assays?
ALOX12 inh: 32µM*; IL-2 act: -1; a7 integrin act: -60%; uPA generation: -14%; Nrf2 ARE act: 6%

How did Cc1nnc(-c2cc(-c3cccc(CO)c3)ccn2)n1C1CCCCC1 do in these assays?
ALOX12 inh: 18%[176 µM]

How did CSC1=NC(C)(C)C=C(/C=C/c2ccc(Cl)cc2)N1 do in these assays?
ALOX12 inh: inconclusive; IL-2 act: 2; a7 integrin act: -68%; uPA generation: -14%; Nrf2 ARE act: 5.6µM*

How did CC(=O)c1ccc(N(C(=O)CNC(=O)c2ccco2)C(C(=O)NC2CCCC2)c2ccc(C)o2)cc1 (configuration not stated) do in these assays?
ALOX12 inh: -8%; IL-2 act: 1; a7 integrin act: 10µM*; uPA generation: 0%; Nrf2 ARE act: -1%

Results for COc1cccc(/C=C(/C#N)C(=O)c2c(Cl)cccc2Cl)c1OC ?
ALOX12 inh: 20µM*

What do the screens show for `Cc1cccc(/C(N)=N/OC(=O)c2cccc3ccccc23)c1`?
ALOX12 inh: inactive

Results for COc1ccc(-c2nsc3c(N4CCCCC4C)ncnc23)cc1 (configuration not stated) ?
ALOX12 inh: -1%; IL-2 act: -1; a7 integrin act: -1%; uPA generation: 3.2µM*; Nrf2 ARE act: -1%

How did O=S(=O)(Nc1ccc(O)c(Sc2nc3ccccc3s2)c1)c1cc(Cl)ccc1Cl do in these assays?
ALOX12 inh: 10µM*; Nrf2 ARE act: 4%

Results for O=C(Cn1ccc(=O)[nH]c1=O)N1C[C@H]2CC[C@@H]1CN(Cc1cscn1)C2 ?
ALOX12 inh: 8.9µM*

How did CCn1cc(-c2cc(C(=O)O)c3ccccc3n2)c(C)n1 do in these assays?
ALOX12 inh: 13µM*!; IL-2 act: 2; a7 integrin act: 18%; uPA generation: -3%; Nrf2 ARE act: 0%

How did O=C(Nc1cc(F)ccc1F)c1nc2ccccc2nc1N1CCCCC1 do in these assays?
ALOX12 inh: 8%

What do the screens show for `CN1CCN(C(c2ccc(F)cc2)c2ccc3cccnc3c2O)CC1` (configuration not stated)?
IL-2 act: -1; a7 integrin act: -29%; uPA generation: 19%; Nrf2 ARE act: 0%

Assay outcomes deposited in PubChem BioAssay by National Center for Advancing Translational Sciences (NCATS).
